Assay results as given in PubChem BioAssay AID1025 (Sanford-Burnham Center for Chemical Genomics, 2008).
Out of some 96,000 compounds screened, fewer than 10 were called active.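 How the source made its calls: active means activation factor of at least 2 at 5 µM in the primary screen; inactive means the rest.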 Not all results are given here.

Molecular target: Cytochrome P450 2C19 (Homo sapiens) (UniProt P33261)
Experiment: enhancers of cytochrome P450 2C19 turnover – biochemical, luminescence, primary screen (AID 1025);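 further: 0 = wells with 2.5 mM tranylcypromine and 1 = vehicle-only wells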
Details: recombinant CYP2C19, luciferin-H EGE luminescence; at 5 µM; hits give high values; 0 = fully inhibited enzyme, 1 = untreated enzyme

Chain of Cytochrome P450 2C19 (Homo sapiens) (P33261 whole entry, looked up): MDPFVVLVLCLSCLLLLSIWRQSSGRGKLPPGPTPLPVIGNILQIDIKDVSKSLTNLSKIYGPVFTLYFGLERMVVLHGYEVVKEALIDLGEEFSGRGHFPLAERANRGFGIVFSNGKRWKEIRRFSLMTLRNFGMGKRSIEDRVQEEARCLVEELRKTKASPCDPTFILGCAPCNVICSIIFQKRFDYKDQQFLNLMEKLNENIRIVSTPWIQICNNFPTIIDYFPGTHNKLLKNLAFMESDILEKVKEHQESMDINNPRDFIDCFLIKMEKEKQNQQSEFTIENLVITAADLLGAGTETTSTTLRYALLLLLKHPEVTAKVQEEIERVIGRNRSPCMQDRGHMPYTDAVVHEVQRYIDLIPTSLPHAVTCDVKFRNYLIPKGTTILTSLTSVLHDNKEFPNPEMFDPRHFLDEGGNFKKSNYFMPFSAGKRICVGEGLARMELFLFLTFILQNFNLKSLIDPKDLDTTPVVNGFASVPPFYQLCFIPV

Activation factor, inactive:
CC1CCC(N2CC(=O)N(Cc3ccc4c(c3)OCO4)C(c3ccc(F)cc3)C2=O)CC1 (stereo not drawn) 0.8
C/C(=N\NC(=O)c1ccccc1C)c1ccc(N2CCOCC2)cc1 1
C=CCOc1cccc(CNn2cn[nH]c2=S)c1 0.7
COc1cc(OC)cc(C(=O)NC(=S)N2CCN(c3ccc(C(F)(F)F)cc3[N+](=O)[O-])CC2)c1 0.8
Cc1ccc(N(Cc2ccc(C(=O)Nc3ccccc3C(=O)NCc3ccco3)cc2)S(C)(=O)=O)cc1C 0.1
Cc1cc(=O)oc2ccc(OCC(=O)O)cc12 1
NC(=O)c1c(NC(=O)CSc2nnc(-c3ccco3)n2N)sc2c1CCCC2 0.7
O=C(O)/C=C/C(=O)Nc1ccc(F)cc1F 0.9
Clc1ccc(COn2c(-c3ccc(Cl)cc3Cl)nc3ncccc32)cc1 0
CCOCCn1c(C(C)C)nc2ccccc21 0.8
O=C(CCc1ccc(S(=O)(=O)N2CCOCC2)cc1)Nc1ccc2ccccc2c1 0.4
CCC(CC)C(=O)N1CC(=O)Nc2ccc(Br)cc2C1c1ccccc1 (stereo not drawn) 0.5
CC(N)C12CC3CC(CC(O)(C3)C1)C2 (stereo not drawn) 0.9
COc1ccc(C(=O)CN(C(=O)c2ccc(Cl)cc2)N2C(=O)c3ccccc3C2=O)cc1 0.6
O=C(CCN1c2ccccc2Sc2ccccc21)Nc1ccccc1 0.2
CCOc1cc(CNCCN(C)C)c(Cl)cc1OCC(=O)NCCc1ccccc1 1
Cc1cc(C(=O)Nc2c(C)nn(Cc3ccccc3)c2C)on1 0.9
CC(C)CNC(=S)NNC(=O)c1ccccc1OC(F)F 0.8
Cc1ccccc1NC(=O)C(C)c1ccc(-c2ccccc2)c(F)c1 (stereo not drawn) 0.9
Cc1ccc(CS(=O)(=O)CCC(=O)NC2CC2)cc1 0.9
O=C(NC1CCCCC1)C1CC(=O)N(CCc2ccccc2)C1 (stereo not drawn) 1.1
Cc1ccc(C2NC(=S)NC3=C2N2CCC3CC2)cc1 (stereo not drawn) 1.1
C/C(=N\NS(=O)(=O)c1ccc(Br)cc1)c1cccs1 0.3
CC1(C)CC(CC(=O)O)C(=O)O1 (stereo not drawn) 1.1
CCOC(=O)c1cnc(SC)nc1Sc1ccc(Cl)cc1Cl 0.7
CS(=O)(=O)N(CC(=O)Nc1ccc(F)cc1F)c1cccc([N+](=O)[O-])c1 0.4
CSc1ccccc1NC(=O)c1cc(C2CC2)on1 0.7
O=C(/C=C\NCC(=O)c1ccccc1)c1ccccc1 0.5
O=C(NCc1ccccn1)c1cc(-c2ccccc2Cl)on1 0.9
COc1cc(/C=N\NC(=O)CNC(=O)c2cccc([N+](=O)[O-])c2)ccc1O 0.8
COc1ccc(CC(=O)Nc2sc(Cc3ccccc3)c(C)c2C(N)=O)cc1 1
FC(F)(F)c1nnc2ccc(N3CCN(c4ccccc4)CC3)nn12 0.7
CC1CC(C)CN(C(=O)CSc2nnc(CSc3ncccn3)n2C)C1 (stereo not drawn) 1.1
Cc1cc2[nH]ncc2cc1NC(=S)NC(=O)c1ccccc1 0
CCCCCCSc1nsc(N)n1 0.5
COc1cccc(-c2cc(C(=O)N/N=C/c3ccc(OC)c(COC(C)=O)c3)c3ccccc3n2)c1 0.5
CC1=NN(C(=O)Cc2ccc(C)cc2)C(O)(c2cccnc2)C1 (stereo not drawn) 0.4
ONC(=Nc1ccccc1)c1ccccc1Cl 0.7
Oc1ccccc1CNc1ncc(Br)cc1Br 0.6
Cc1nc(SCC(=O)N2CC(=O)Nc3ccccc32)c2c(C)c(C)sc2n1 0.5
COc1ccc(C(=S)Nc2ccccc2)cc1 0.3
N#Cc1ccc(-c2ccc(F)cc2)nc1Sc1ccccc1 1
OCCNc1nc2ccccc2n1-c1ncnc2sc3c(c12)CCC3 1.1
O=C(Nc1ccc(Br)cc1)c1cccc(NC(=O)C2C3CC4OC(=O)C2C4C3)c1 (stereo not drawn) 0.8
Cc1ccc(NC(=O)N2CCC(c3nc4c(nnn4Cc4c(F)cccc4Cl)c(=O)[nH]3)CC2)cc1 0
O=C(NC1CCc2ccccc21)C12CN(Cc3ccccc3)CC1C(c1cccc([N+](=O)[O-])c1)=NO2 (stereo not drawn) 0.9
S=C1NC(c2ccccc2)=NCN1c1ccc(Br)cc1 0.5
COC(=O)c1ccc(CSc2nc3cc(Cl)ccc3o2)cc1 1.1
O=C(NCCc1ccccc1)c1ccc(NC2=NC3CS(=O)(=O)CC3S2)cc1 (stereo not drawn) 0.9
Cn1nc(-c2ccccc2)c(CSc2cccc(Cl)c2)c1Cl 0.5
CC1(C)COC(c2cccn2Cc2ccccc2Cl)=N1 1
S=c1[nH]nc(-c2ccc(Cl)cc2)n1CC1CCCO1 (stereo not drawn) 0.6
Cc1ccc(C2CC2C(=O)NN)cc1 (stereo not drawn) 0.5
N=c1c2c(-c3ccccc3)c(-c3ccccc3)oc2ncn1Cc1ccco1 0.8
O=c1[nH]c(CCl)nc2cc(-c3ccc(Cl)cc3)sc12 0.7
CCCSC(=S)NC1CCS(=O)(=O)C1 (stereo not drawn) 0.9
CC(Sc1nnc(Cc2ccc([N+](=O)[O-])cc2)o1)C(N)=O (stereo not drawn) 0.8
Cc1ccc(NC(=S)NCCN2CCOCC2)cc1 0.8
Cc1cnc(NC(=O)CSc2nnc(C)s2)s1 0.8
Cc1ccc(N2C(=O)C(Cc3ccccc3)NC2=S)cc1 (stereo not drawn) 0.6
CC1=C(C)CC(C(=O)NNC(=O)c2ccccc2O)C(C(=O)O)C1 (stereo not drawn) 1.1
CCN(CC(=O)Nc1ccccc1OC)C(=O)Cn1cnc2ccccc2c1=O 1
O=c1[nH][nH]c(C(F)(F)F)c1C=NCc1ccccc1Cl 0.1
COC(=O)c1sc2ncccc2c1OCc1ccc(Cl)cc1Cl 1
CCOC(=O)C1Sc2[nH]c(=O)sc2C(c2ccc(Cl)cc2)C1C(=O)OCC (stereo not drawn) 0.8
C=CCN(N=Nc1cccc([N+](=O)[O-])c1)c1cccc([N+](=O)[O-])c1 0.8
CC(CC(=O)Nc1cc(C(F)(F)F)ccc1Cl)c1ccccc1 (stereo not drawn) 0.4
C(=N/N1CCN(c2ccccc2)CC1)/c1cccs1 0.5
CC1(C)CC(=O)C(C=NCCN2CCN(C(=S)Nc3cccc(Cl)c3)CC2)=C(O)C1 0.4
O=C(C1=C(O)C(=O)N(Cc2ccccc2)C1c1ccco1)c1ccco1 (stereo not drawn) 1.2
Nc1nc(C23CC4CC(CC(C4)C2)C3)cs1 0.6
CC(C)N(c1ccccc1)c1ncnc(NCCC(=O)O)c1[N+](=O)[O-] 0.4
CC1=C(C(N)=O)C(c2sccc2C)n2nnnc2N1 (stereo not drawn) 0.9
